From PMC7862700, “An all-to-all approach to the identification of sequence-specific readers for epigenetic DNA modifications on cytosine” come the findings set out here.

What all share (test): DAPPL (digital affinity profiling via proximity ligation, sequencing); 10 mM Tris-HCl pH 7.5, 50 mM NaCl, 1 mM DTT, 4% glycerol, room temperature, 30 min; GST-TFs on glutathione beads, 16-mer random dsDNA library, 0.1% formaldehyde crosslink after washing; high values mean tight binding
The target of one assay is T1, FEV (Homo sapiens, UniProt Q99581 1-238).
T1 sequence: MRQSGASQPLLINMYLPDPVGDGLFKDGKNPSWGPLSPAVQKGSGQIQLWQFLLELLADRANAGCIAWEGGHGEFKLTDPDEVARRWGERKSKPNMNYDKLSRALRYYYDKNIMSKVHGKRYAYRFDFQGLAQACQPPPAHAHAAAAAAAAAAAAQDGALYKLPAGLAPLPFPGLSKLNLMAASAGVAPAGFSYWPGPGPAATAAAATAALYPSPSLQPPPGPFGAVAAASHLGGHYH
To be noted: protein: recombinant; tags: N-terminal GST; dsDNA, one strand shown. Put shortly: (§1)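 Binding signal is each hexamer's read frequency for a factor divided by its frequency in the tag-only sample. The factors were GST-fused human transcription factors from yeast, captured on glutathione beads, DNA-barcoded and pooled with that sample. Pools were incubated with 200 nmole of a random double-stranded 16-mer DNA library in Tris/NaCl/DTT/glycerol buffer at room temperature for 30 min, then washed, crosslinked with 0.1% formaldehyde, proximity-ligated with BsaI/T4 ligase (1 h, 37 °C), PCR-amplified and sequenced on an Illumina NextSeq500.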

The next assay addresses ETV5 (Homo sapiens, UniProt P41161 1-510). Particulars: protein: recombinant; tags: N-terminal GST; dsDNA, one strand shown. Put shortly:
as §1

For a further assay, the target named is HSF1 (Homo sapiens, UniProt Q00613 1-529). Particulars: protein: recombinant; tags: N-terminal GST; chain copies: 3; dsDNA, one strand shown. In outline:
as §1

A further assay addresses T2, SPIC (Homo sapiens, UniProt Q8N5J4 1-248).
T2 sequence: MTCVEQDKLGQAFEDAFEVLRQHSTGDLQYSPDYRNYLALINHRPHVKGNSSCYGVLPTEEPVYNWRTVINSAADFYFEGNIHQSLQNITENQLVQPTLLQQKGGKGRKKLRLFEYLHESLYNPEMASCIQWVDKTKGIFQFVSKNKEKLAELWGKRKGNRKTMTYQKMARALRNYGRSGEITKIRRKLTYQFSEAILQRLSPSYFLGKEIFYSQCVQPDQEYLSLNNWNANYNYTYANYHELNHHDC
Particulars: protein: recombinant; tags: N-terminal GST; dsDNA, one strand shown. In outline: as §1

The next assay deals with ELF4 (Homo sapiens, UniProt Q99607 1-663). Particulars: protein: recombinant; tags: N-terminal GST; dsDNA, one strand shown. Put shortly: as §1
The next assay concerns the target T3, ELK4 (Homo sapiens, UniProt P28324-2 1-405).
T3 sequence: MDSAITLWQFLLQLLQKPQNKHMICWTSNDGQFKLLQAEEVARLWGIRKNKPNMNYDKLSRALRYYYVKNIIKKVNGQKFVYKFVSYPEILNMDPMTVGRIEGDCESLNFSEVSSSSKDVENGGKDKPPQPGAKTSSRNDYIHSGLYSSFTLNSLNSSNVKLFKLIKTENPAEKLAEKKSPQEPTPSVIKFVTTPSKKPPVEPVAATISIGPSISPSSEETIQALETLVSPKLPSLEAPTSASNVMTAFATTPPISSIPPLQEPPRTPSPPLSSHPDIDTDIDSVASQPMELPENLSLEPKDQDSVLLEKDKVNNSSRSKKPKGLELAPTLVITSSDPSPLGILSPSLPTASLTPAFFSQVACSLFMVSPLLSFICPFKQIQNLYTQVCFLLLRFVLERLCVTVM
Particulars: protein: recombinant; tags: N-terminal GST; dsDNA, one strand shown. Put shortly: as §1

Another assay addresses T4, ETV2 (Homo sapiens, UniProt O00321 1-342).
T4 sequence: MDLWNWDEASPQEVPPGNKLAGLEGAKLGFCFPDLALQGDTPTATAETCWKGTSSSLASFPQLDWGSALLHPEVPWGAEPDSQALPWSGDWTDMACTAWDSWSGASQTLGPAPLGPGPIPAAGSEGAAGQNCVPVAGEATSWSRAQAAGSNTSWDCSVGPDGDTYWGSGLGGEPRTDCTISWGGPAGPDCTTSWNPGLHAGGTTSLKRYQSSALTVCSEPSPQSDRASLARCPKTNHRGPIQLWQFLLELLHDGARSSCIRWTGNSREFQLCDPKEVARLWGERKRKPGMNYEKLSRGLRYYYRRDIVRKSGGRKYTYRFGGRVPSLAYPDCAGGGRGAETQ
To be noted: protein: recombinant; tags: N-terminal GST; dsDNA, one strand shown. In outline: as §1

The target in a further assay is T5, ELF3 (Homo sapiens, UniProt P78545 1-371).
T5 sequence: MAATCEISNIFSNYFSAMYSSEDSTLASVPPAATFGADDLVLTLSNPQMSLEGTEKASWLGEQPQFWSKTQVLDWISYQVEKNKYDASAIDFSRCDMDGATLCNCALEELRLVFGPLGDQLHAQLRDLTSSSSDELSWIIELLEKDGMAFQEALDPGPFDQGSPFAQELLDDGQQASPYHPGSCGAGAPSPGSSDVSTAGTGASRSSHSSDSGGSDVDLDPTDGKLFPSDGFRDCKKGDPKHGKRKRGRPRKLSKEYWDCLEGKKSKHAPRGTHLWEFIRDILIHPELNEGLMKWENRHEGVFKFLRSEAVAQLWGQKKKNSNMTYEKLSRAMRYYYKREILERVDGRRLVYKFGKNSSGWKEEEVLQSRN
To be noted: protein: recombinant; tags: N-terminal GST; dsDNA, one strand shown. In outline:
as §1

Another assay has as its target CRX (Homo sapiens, UniProt O43186 1-299). Particulars: protein: recombinant; tags: N-terminal GST; dsDNA, one strand shown. In outline:
as §1

A further assay concerns the target ETV1 (Homo sapiens, UniProt P50549 1-477). Particulars: protein: recombinant; tags: N-terminal GST; dsDNA, one strand shown. Put shortly:
as §1

A further assay concerns the target T6, ERF (Homo sapiens, UniProt P50548 1-548).
T6 sequence: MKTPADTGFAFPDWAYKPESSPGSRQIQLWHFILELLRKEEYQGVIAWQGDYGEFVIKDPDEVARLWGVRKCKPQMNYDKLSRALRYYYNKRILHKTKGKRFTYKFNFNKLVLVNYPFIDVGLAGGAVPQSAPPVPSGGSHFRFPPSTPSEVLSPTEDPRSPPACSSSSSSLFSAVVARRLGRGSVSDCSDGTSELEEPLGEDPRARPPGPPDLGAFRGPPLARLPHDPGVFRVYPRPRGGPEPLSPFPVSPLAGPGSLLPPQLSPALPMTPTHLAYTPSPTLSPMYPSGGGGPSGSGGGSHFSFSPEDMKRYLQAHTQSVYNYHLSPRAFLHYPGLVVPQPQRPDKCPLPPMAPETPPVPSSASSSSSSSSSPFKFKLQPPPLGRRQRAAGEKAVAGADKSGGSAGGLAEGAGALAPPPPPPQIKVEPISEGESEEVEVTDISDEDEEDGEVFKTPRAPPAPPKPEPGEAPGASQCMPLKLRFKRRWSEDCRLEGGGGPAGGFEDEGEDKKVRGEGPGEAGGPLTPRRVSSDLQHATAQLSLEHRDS
To be noted: protein: recombinant; tags: N-terminal GST; dsDNA, one strand shown. Put shortly: as §1

A further assay has as its target T7, ETV3L (Homo sapiens, UniProt Q6ZN32 1-361).
T7 sequence: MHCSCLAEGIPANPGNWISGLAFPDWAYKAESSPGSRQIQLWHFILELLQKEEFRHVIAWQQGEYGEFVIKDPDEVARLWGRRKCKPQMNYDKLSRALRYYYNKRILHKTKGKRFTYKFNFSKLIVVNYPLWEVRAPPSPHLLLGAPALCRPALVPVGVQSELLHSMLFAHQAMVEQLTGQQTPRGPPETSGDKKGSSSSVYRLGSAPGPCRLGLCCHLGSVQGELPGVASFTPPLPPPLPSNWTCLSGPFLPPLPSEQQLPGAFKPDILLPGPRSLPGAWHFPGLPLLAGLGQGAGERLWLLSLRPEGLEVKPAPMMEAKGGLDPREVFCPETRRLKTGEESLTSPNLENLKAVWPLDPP
To be noted: protein: recombinant; tags: N-terminal GST; dsDNA, one strand shown. In outline: as §1

The next assay addresses T8, ETS2 (Homo sapiens, UniProt P15036 1-469).
T8 sequence: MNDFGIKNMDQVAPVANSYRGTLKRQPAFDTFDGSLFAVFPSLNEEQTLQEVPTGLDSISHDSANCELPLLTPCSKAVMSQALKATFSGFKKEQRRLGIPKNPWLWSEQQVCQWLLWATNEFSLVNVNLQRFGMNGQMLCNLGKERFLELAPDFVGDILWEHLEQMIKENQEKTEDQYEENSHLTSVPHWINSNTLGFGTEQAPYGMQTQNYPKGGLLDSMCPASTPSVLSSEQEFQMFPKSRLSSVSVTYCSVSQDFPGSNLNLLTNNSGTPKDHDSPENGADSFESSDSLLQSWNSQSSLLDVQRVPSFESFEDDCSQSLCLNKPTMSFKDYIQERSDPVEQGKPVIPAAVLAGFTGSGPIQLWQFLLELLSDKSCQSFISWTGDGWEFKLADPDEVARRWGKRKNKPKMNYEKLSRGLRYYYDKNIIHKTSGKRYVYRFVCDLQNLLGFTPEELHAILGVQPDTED
Particulars: protein: recombinant; tags: N-terminal GST; dsDNA, one strand shown. In outline:
as §1

The next assay addresses T9, SPDEF (Homo sapiens, UniProt O95238 1-335).
T9 sequence: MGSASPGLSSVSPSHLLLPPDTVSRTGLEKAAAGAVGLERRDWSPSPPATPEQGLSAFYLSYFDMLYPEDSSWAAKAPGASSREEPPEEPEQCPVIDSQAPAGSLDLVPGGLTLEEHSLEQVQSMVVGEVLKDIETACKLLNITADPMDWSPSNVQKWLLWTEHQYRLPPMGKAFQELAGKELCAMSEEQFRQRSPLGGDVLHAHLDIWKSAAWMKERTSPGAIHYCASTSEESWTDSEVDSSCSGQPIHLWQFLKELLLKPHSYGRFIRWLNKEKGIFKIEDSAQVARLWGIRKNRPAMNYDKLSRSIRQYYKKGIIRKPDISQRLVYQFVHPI
To be noted: protein: recombinant; tags: N-terminal GST; dsDNA, one strand shown. In outline:
as §1

In another assay the target is T10, ETV7 (Homo sapiens, UniProt Q9Y603 1-341).
T10 sequence: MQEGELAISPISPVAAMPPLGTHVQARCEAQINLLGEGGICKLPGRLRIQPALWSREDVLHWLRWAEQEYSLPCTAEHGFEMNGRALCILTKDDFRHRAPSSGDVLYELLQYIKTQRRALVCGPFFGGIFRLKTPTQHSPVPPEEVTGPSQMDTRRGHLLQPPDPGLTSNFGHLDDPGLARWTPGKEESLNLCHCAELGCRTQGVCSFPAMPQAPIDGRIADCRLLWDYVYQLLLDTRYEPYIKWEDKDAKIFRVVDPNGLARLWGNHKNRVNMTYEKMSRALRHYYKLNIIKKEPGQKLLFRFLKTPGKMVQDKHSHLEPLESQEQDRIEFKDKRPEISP
To be noted: protein: recombinant; tags: N-terminal GST; dsDNA, one strand shown. In outline:
as §1

A further assay concerns the target T11, ELF5 (Homo sapiens, UniProt Q9UKW6-2 1-255).
T11 sequence: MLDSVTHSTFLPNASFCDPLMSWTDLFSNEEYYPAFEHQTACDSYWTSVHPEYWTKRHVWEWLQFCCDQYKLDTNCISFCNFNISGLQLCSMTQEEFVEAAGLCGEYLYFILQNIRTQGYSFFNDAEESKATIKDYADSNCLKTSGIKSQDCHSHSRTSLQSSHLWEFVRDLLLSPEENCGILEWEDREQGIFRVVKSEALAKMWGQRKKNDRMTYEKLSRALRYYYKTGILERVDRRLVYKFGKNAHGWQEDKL
To be noted: protein: recombinant; tags: N-terminal GST; dsDNA, one strand shown. In outline:
as §1

A further assay has as its target T12, ETV3 (Homo sapiens, UniProt P41162-2 1-143).
T12 sequence: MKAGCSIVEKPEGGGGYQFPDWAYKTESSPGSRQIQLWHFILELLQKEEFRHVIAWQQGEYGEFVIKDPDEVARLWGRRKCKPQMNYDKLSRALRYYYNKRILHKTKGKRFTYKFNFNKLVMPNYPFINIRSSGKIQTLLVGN
Particulars: protein: recombinant; tags: N-terminal GST; dsDNA, one strand shown. In outline: as §1

A further assay concerns the target ETV6 (Homo sapiens, UniProt P41212 1-452). To be noted: protein: recombinant; tags: N-terminal GST; dsDNA, one strand shown. In outline: as §1

ETV1, sequence (P50549 whole entry): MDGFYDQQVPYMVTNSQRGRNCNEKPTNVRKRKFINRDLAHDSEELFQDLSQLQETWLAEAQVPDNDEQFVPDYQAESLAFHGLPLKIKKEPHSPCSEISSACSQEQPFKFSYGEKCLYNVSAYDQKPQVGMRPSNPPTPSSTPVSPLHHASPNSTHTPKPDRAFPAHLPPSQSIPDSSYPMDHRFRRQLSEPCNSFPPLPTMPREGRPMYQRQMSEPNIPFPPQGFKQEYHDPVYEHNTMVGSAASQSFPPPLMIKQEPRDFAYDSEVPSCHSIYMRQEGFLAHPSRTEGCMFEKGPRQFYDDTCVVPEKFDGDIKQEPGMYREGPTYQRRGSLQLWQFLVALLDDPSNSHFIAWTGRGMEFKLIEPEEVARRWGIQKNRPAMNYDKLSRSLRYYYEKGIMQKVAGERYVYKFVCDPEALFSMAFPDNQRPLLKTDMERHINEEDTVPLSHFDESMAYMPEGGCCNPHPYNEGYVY
HSF1, sequence (Q00613 whole entry): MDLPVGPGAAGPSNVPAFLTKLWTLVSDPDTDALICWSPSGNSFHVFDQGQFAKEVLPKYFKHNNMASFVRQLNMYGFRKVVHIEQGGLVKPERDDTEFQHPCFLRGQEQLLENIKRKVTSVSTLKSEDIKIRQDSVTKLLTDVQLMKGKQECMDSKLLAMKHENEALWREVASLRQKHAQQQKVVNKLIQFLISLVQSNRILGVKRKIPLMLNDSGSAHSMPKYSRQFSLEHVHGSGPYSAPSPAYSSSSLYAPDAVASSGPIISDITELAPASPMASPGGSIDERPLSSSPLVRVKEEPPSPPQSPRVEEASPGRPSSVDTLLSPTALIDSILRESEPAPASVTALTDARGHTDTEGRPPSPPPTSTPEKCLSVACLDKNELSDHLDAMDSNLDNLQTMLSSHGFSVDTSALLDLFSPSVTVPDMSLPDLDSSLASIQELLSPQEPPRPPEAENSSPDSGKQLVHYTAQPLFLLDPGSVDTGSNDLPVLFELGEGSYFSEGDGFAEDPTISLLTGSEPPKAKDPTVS
CRX, sequence (O43186 whole entry): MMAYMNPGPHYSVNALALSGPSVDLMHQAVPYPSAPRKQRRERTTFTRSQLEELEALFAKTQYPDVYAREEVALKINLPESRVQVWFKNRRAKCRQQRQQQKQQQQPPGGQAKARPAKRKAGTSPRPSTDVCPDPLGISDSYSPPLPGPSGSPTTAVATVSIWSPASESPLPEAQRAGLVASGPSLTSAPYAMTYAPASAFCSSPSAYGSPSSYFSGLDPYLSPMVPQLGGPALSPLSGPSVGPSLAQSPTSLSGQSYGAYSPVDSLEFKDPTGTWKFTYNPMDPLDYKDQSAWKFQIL
ETV5, sequence (P41161 whole entry): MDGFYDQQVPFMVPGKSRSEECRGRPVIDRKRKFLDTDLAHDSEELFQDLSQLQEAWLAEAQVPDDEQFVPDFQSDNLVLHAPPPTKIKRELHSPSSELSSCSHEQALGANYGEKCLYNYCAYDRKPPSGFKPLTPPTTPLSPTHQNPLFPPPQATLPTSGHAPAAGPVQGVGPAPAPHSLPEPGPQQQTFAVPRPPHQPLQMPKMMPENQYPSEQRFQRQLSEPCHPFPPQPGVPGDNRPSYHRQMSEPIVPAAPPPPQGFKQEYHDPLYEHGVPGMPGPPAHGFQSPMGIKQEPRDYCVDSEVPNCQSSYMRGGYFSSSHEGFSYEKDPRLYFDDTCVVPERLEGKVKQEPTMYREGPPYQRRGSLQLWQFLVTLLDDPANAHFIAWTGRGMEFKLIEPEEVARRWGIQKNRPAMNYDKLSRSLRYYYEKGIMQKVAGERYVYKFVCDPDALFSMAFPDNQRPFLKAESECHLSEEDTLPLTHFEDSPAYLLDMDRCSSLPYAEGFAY
ELF4, sequence (Q99607 whole entry): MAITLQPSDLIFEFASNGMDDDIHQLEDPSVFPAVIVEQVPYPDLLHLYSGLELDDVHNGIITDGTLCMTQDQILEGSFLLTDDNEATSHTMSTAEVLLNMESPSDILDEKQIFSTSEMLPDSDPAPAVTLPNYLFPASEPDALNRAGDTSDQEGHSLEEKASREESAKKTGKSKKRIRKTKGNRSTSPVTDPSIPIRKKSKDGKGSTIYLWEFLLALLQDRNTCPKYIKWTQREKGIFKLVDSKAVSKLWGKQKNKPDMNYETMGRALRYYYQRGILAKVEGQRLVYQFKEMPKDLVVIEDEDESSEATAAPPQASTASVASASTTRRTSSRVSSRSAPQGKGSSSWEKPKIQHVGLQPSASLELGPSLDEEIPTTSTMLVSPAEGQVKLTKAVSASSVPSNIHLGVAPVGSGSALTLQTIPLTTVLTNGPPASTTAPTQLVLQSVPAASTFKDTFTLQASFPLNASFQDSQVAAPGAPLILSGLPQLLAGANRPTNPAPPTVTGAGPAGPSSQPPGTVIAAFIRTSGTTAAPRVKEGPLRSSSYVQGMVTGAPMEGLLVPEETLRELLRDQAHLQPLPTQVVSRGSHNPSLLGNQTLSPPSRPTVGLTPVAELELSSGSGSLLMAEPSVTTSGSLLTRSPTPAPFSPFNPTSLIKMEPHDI
ETV6, sequence (P41212 whole entry): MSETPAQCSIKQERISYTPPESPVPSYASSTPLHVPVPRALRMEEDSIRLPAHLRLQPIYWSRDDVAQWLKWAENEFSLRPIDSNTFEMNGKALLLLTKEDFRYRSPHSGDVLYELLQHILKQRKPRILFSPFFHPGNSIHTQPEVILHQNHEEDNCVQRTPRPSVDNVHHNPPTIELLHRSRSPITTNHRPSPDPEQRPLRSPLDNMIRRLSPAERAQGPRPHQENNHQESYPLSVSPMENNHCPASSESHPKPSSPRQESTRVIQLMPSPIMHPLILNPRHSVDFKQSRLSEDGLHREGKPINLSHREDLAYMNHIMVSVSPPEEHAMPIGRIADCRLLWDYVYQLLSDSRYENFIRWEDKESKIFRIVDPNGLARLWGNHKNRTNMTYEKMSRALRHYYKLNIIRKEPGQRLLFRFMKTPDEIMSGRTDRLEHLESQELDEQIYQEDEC

As for GTCCTA, the binding signal with FEV was 1.07 fold enrichment (6-mer frequency, TF over GST control); with ETV5, 1.16 fold enrichment (6-mer frequency, TF over GST control); with HSF1, 1.03 fold enrichment (6-mer frequency, TF over GST control); with SPIC, 1.16 fold enrichment (6-mer frequency, TF over GST control); with ELF4 it was 1.18 fold enrichment (6-mer frequency, TF over GST control); with ELK4, 1.13 fold enrichment (6-mer frequency, TF over GST control). Besides, the binding signal in the assay with ETV2 is 1.31 fold enrichment (6-mer frequency, TF over GST control); with ELF3, 1.2 fold enrichment (6-mer frequency, TF over GST control); with CRX, 1.06 fold enrichment (6-mer frequency, TF over GST control); in the assay with ETV1, 1.12 fold enrichment (6-mer frequency, TF over GST control); with ERF it was 1.32 fold enrichment (6-mer frequency, TF over GST control); with ETV3L it was 1.12 fold enrichment (6-mer frequency, TF over GST control). Also, the binding signal with ETS2 is 1.11 fold enrichment (6-mer frequency, TF over GST control); with SPDEF it was 1.29 fold enrichment (6-mer frequency, TF over GST control); in the assay with ETV7, 1.29 fold enrichment (6-mer frequency, TF over GST control); in the assay with ELF5 it was 1.14 fold enrichment (6-mer frequency, TF over GST control); in the assay with ETV3, 1.25 fold enrichment (6-mer frequency, TF over GST control); with ETV6 it was 1.13 fold enrichment (6-mer frequency, TF over GST control).
